# Screening data deposited in PubChem by several laboratories.
# HDAC3 inh: blocks human histone deacetylase 3; inhibition, % at 8.3 µM; recombinant HDAC3, fluorogenic peptide/trypsin coupled, fluorescence; 320,000 compounds, 0.15% hits; AID 2718; in the data active = inhibition above about 26%, passing the limit was not always enough
# Target sequence (O15379 whole entry, looked up): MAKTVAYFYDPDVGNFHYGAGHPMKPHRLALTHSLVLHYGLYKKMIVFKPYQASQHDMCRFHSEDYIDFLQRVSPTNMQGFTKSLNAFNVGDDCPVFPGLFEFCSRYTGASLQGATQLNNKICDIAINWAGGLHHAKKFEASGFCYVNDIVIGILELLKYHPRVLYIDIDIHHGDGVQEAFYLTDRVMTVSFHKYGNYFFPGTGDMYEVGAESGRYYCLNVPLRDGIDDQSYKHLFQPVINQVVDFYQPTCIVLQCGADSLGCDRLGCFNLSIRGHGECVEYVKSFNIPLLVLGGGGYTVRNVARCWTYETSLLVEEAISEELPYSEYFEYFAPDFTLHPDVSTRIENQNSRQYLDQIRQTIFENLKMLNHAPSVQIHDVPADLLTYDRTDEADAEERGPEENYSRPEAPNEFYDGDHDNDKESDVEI
# NLRP3 yeast inh: inhibitors of NALP3 inflammasome in yeast; Yeast reconstituted NLRP3/ASC/caspase-1, beta-gal luminescence, 24 h; inhibition, % at 10 µM; 330,000 compounds, 0.39% hits; AID 2825;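 active = inhibition of 50% or more; inactive = inhibition below 50%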;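 also: plate controls were induced DMSO wells for no effect and uninduced yeast grown without galactose for full effect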
# PolyA inh: yeast polyadenylation inhibition. S. cerevisiae SKY197-pL101 polyadenylation reporter, beta-gal luminescence; efflux-impaired pdr1/pdr3 knockout yeast; score 100 = 6 SD above DMSO. activity score, % at 12 µM. 300,000 compounds, 0.02% hits;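 active = lowest replicate activity score at least 50, where 100 means six control SD above control mean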;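 also: yeast exposed to compound for 9 h at 30 °C; higher score means more reporter readthrough which indicates perturbed polyadenylation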
# NALP1 yeast inh: inhibitors of NALP1 inflammasome in yeast; S. cerevisiae NALP1/ASC/caspase-1 growth, X-gal OD620, 72 h; inhibition, % at 10 µM; 280,000 compounds, 0.61% hits; in the data active = inhibition mostly above about 24%, no sharp cut-off; inactive = mostly below about 32%
# GASC-1 inh: human JMJD2C demethylase inhibition. Q9H3R0. GST-JMJD2C(1-420) H3K9me3 demethylation, DELFIA europium. inhibition, % at 2.35 µM. 330,000 compounds, 0.069% hits. AID 2099;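 active = more than half of a compound's replicate wells show inhibition beyond 50%, single wells judged on their own value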;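 also: signal counts dimethyl H3K9 product captured on neutravidin plate; 0% = median of DMSO wells and 100% = 0.3 times that DMSO median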
# Efflux pump inh: blocks antifungal efflux pumps in multiplex yeast assay; 330,000 compounds, 0.44% hits; inhibition, % at 10 µM; S. cerevisiae Candida pump triplex, Nile Red efflux;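 active = plate passing quality check with inhibition over a set limit, or well fluorescence over plate mean plus 4 SD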;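 also: Nile Red retained in pooled yeast measured as flow cytometry median fluorescence; 0% = buffer negative control and 100% = Enniatin B positive control; higher means more Nile Red kept so more efflux inhibition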
# NALP3 confirm: NALP3 inhibition confirmation in yeast | yeast expressing human NALP3, luminescence | inhibition, % at 10 µM | 1,300 compounds, 81% hits | shares compounds with NLRP3 yeast inh | AID 435006; in the data active = inhibition above about 48%
# Casp1 ASC ctr: counter-screen for NALP3 inhibitors: yeast caspase-1-ASC; shares compounds with NLRP3 yeast inh; yeast expressing Caspase-1-ASC, luminescence counter screen; inhibition, % at 10 µM; 1,000 compounds, 66% hits
# NALP3 retest: yeast NALP3 inhibition, confirmed on retest | shares compounds with NLRP3 yeast inh | yeast expressing human NALP3, luminescence read-out | inhibition, % at 10 µM | 1,000 compounds, 53% hits
# * = called active by the depositor; ? = inconclusive; . = not tested or not shown. Sampled rows, rich in hits. Any-hit rate of the full collection: about 1.5%. Rule as the data show it, unless noted: active = inhibition above about 50%; inactive = the rest.
SMILES,HDAC3 inh,NLRP3 yeast inh,PolyA inh,NALP1 yeast inh,GASC-1 inh,Efflux pump inh,NALP3 confirm,others
CCC(C(=O)OC)n1cnc2scc(-c3ccc(C)c(C)c3)c2c1=O (centres undefined),-12,97*,-6,100*,3,0,99*,Casp1 ASC ctr=99*;NALP3 retest=98*
O=C(/C=C/c1ccccc1Cl)NCCc1ccc(F)cc1,4,15,-1,18,-5,1,.,
CCCN1CCN(CCNC(=O)Nc2cc(C)ccc2C)CC1,1,10,10,20,4,0,.,
Cc1ccc(N/N=C(\C#N)C(N)=S)cc1C,6,67*,5,11,2,0,56*,Casp1 ASC ctr=42;NALP3 retest=41
CCCc1cc(=O)[nH]c(SCCOc2ccc(OCC)cc2)n1,11,20,-3,44*,-18,0,.,
O=[N+]([O-])/C=C/c1c(OCc2ccccc2)ccc2ccccc12,2,9,-69,1,2,0,.,
CCOC(=O)/C=C/C(=O)OCC(=O)Nc1c(Cl)cccc1Cl,5,6,-16,-4,-3,0,.,
CC(=O)Nc1cccc(-c2cc(-c3c(Cl)cccc3Cl)no2)c1,1,52*,11,.,-12,0,47,Casp1 ASC ctr=53*;NALP3 retest=52*
O=c1c2ccccc2sn1-c1cc(S(=O)(=O)N2CCOCC2)ccc1N1CCOCC1,18,13,7,30*,9,0,.,
Cc1ccc(NC(=O)CSc2nnc(-c3cccs3)n2Cc2ccco2)cc1,3,18,11,11,42,0,.,
O=C(O)CSc1cc(NS(=O)(=O)c2ccc(Br)cc2)c2ccccc2c1O,5,.,-21,-2,24,0,.,
CC(C)=CCC[C@](C)(O[C@@H]1O[C@H](CO[C@@H]2O[C@H](CO)[C@@H](O)[C@H](O)[C@H]2O)[C@@H](O)[C@H](O)[C@H]1O)C1CC[C@]2(C)C1C(=O)CC1[C@@]3(C)CC[C@H](O[C@H]4O[C@@H](CO)[C@H](O)[C@@H](O)[C@@H]4O)C(C)(C)C3CC[C@]12C (some centres undefined),-2,5,.,.,-4,0,.,
CN1CCc2cc3c(c4c2[C@H]1[C@H](O)c1ccccc1-4)OCO3,-3,36,-2,-7,119,.,.,
Cc1cc(C)nc(NS(=O)(=O)c2ccc(NC(=O)c3ccccc3[N+](=O)[O-])cc2)n1,6,28,-10,7,-1,0,.,
COc1ccc(CNc2nc3ccc(C)cc3s2)c(OC)c1OC,6,27,15,14,11,0,.,
CC(C)CCOP(=O)(c1ccc(N(C)C)cc1)C(Nc1ccccc1)c1ccc(N(C)C)cc1 (centres undefined),11,4,-11,-1,.,0,.,
O=C(O)CCCn1cc(NC(=O)c2cc(F)c(F)cc2Cl)cn1,-13,4,-8,18,-2,0,.,
Cn1cccc1/C=C(/C#N)c1ccc(F)cc1,3,-51,0,9,-1,0,.,
Cc1ccc(-c2csc(NC(=O)c3ccccc3F)c2C(=O)O)cc1,-2,71*,17,4,-18,0,86*,Casp1 ASC ctr=76*;NALP3 retest=64*
O=C(O)c1cc(-c2cccc([N+](=O)[O-])c2)n[nH]1,-3,15,-6,22,14,0,.,
CN1CCN(c2nc(C(N)=O)cc(-c3ccccc3)n2)CC1,-3,7,12,10,12,0,.,
O=C(/C=C/c1cnc2ccccc2n1)NC12CC3CC(CC(C3)C1)C2,-1,16,-24,26,-7,0,.,
CC(=O)N(/N=C1\Sc2ccccc2C1=O)c1cccc(C)c1,-1,54*,-18,17,1,0,64*,Casp1 ASC ctr=30;NALP3 retest=30
COc1cc(C(=O)NC23CC4CC(CC(C4)C2)C3)cc(OC)c1OC,2,6,2,0,4,0,.,
COc1ccc(-c2csc(NC(=O)c3ccccc3Br)c2C(=O)O)cc1,-2,42,17,11,3,0,.,
SMILES,HDAC3 inh,NLRP3 yeast inh,PolyA inh,NALP1 yeast inh,GASC-1 inh,Efflux pump inh,NALP3 confirm,others
CCOc1ccc(C(=O)CCc2nc3ccccc3s2)cc1,-2,67*,4,9,12,0,67*,Casp1 ASC ctr=65*;NALP3 retest=60*
CCC(C)N(C(=O)c1csnn1)C(C(=O)NCc1ccc(F)cc1)c1ccccc1F (centres undefined),0,26,?,21,-3,0,.,
Cc1ccc(C)c(S(=O)(=O)c2c[nH]c(=S)[nH]c2=O)c1,1,7,-10,13,8,0,.,
CCN(CC)S(=O)(=O)c1ccc2nc(SC)sc2c1,3,75*,-10,17,9,0,82*,Casp1 ASC ctr=73*;NALP3 retest=66*
Cc1ccc(S(=O)(=O)NCc2ccccn2)cc1C,0,9,-13,14,1,0,.,
c1ccc(SCCOCCN2CCc3ccccc3C2)cc1,1,18,11,31,-7,0,.,
CN1C(=O)CSc2ccc(NC(=O)NCc3ccccc3)cc21,2,10,2,-1,2,0,.,
O=C1/C(=C/c2ccc(N3CCOCC3)o2)SC(=Nc2ccccc2)N1CCc1c[nH]c2ccccc12,-3,68*,12,8,-10,0,77*,
Cc1[nH]n(-c2ccccc2)c(=O)c1C(c1ccccc1[N+](=O)[O-])C(C#N)C#N (centres undefined),6,-27,-5,-11,-19,0,.,
Cc1ccc(C)c(OCc2cc(C(=O)N(C)Cc3ccccn3)no2)c1,2,15,-1,10,3,0,.,
COC(=O)c1ccc(C(=O)Nc2ccc3nc(-c4ccncc4)[nH]c3c2)cc1,-5,0,-2,5,-1,0,.,
Oc1c(I)cc(I)c2cccnc12,.,65*,-7,52,-20,0,62*,Casp1 ASC ctr=26;NALP3 retest=24
Cc1ccc(C(=O)NNC(=S)NC(=O)c2ccc(Cl)cc2)cc1,4,71*,-7,-4,-7,0,78*,Casp1 ASC ctr=74*;NALP3 retest=72*
COc1ccc2c(c1)CC(N1CCN(C)CC1)c1cc(OC)ccc1S2 (centres undefined),4,28,-8,.,2,0,.,
CN(C)c1ccc(N=Nc2cccc3ccoc23)cc1,5,60*,-2,9,-2,0,68*,Casp1 ASC ctr=45;NALP3 retest=41
O=S1(=O)Nc2c(ccc3cccnc23)-c2ccccc21,11,70*,-87,12,-16,0,86*,Casp1 ASC ctr=98*;NALP3 retest=91*
O=C(NC1CCN(S(=O)(=O)c2cccc(Cl)c2)CC1)C1CCCCC1,10,53*,?,35,-4,0,56*,Casp1 ASC ctr=25;NALP3 retest=20
O=C(Nc1cccc(Cl)c1)c1ccc2c(c1)OCCO2,-5,78*,13,23,3,0,92*,Casp1 ASC ctr=86*;NALP3 retest=76*
Cc1sc2nc(C3CC3)nc(SCC(=O)NCc3ccco3)c2c1C,-1,51*,-7,18,15,0,26,
Cc1cnc(C(=O)Nc2ccc(F)c(F)c2)cn1,0,11,-16,38,0,0,.,
